Measurements reported in paper PMC7862700, “An all-to-all approach to the identification of sequence-specific readers for epigenetic DNA modifications on cytosine”.

What was measured:
Assay in all cases: DAPPL (digital affinity profiling via proximity ligation, sequencing); 10 mM Tris-HCl pH 7.5, 50 mM NaCl, 1 mM DTT, 4% glycerol, room temperature, 30 min; GST-TFs on glutathione beads, 16-mer random dsDNA library, 0.1% formaldehyde crosslink after washing; high values mean tight binding
Settings in all cases: protein: recombinant; tags: N-terminal GST; dsDNA, one strand shown
[1] = biological target: T1, FLI1 (Homo sapiens, UniProt Q01543 1-452)
T1 sequence: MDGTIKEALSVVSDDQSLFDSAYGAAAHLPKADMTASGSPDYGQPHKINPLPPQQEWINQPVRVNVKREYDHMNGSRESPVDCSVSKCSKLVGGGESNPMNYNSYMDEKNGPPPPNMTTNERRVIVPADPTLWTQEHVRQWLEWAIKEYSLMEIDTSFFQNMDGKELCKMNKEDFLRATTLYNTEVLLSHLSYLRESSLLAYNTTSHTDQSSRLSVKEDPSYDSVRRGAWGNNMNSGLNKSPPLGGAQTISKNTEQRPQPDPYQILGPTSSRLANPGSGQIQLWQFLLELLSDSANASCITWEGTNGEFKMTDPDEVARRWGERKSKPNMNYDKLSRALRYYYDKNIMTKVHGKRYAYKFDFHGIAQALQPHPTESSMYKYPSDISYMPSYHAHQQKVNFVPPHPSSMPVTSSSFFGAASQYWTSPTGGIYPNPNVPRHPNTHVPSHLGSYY
Summary of the method: (§1)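 Pools were built from human transcription factors expressed in yeast as GST fusions, captured on glutathione beads and DNA-barcoded, along with a tag-only sample. Incubation with 200 nmole of a 16-mer random double-stranded DNA library lasted 30 min at room temperature in Tris/NaCl/DTT/glycerol buffer, and was followed by washing, 0.1% formaldehyde crosslinking, proximity ligation, PCR amplification and Illumina NextSeq500 sequencing. Binding signal is the quotient of each hexamer's read frequency for a factor and its frequency for the tag-only sample.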

[2] = biological target: T2, ELK1 (Homo sapiens, UniProt P19419 1-428)
T2 sequence: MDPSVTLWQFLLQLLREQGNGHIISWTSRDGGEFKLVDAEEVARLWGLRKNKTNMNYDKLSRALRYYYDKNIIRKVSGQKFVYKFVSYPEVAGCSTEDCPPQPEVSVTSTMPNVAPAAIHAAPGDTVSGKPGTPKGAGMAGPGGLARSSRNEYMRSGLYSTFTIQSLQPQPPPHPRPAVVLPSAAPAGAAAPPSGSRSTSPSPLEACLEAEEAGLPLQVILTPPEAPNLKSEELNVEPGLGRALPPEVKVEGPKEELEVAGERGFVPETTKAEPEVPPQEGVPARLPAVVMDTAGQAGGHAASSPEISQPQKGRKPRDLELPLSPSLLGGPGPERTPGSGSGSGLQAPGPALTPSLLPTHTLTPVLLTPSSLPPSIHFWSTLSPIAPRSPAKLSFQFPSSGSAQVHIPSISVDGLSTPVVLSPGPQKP
Summary of the method: as §1

[3] = biological target: T3, GABPA (Homo sapiens, UniProt Q06546 1-454)
T3 sequence: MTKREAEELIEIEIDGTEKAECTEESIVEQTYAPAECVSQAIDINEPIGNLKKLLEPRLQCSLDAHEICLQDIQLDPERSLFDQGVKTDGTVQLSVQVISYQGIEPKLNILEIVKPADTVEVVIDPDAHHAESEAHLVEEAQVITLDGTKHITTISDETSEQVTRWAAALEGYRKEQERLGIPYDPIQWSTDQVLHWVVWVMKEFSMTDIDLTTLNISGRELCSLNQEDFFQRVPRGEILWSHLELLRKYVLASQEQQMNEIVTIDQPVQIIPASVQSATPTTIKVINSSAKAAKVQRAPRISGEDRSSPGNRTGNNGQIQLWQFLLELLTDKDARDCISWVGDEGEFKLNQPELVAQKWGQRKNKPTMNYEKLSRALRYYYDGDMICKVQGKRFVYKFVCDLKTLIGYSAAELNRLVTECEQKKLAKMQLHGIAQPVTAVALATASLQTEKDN
Summary of the method: as §1

[4] = biological target: ELF1 (Homo sapiens, UniProt P32519 1-619)
Sequence of ELF1 (P32519 whole entry): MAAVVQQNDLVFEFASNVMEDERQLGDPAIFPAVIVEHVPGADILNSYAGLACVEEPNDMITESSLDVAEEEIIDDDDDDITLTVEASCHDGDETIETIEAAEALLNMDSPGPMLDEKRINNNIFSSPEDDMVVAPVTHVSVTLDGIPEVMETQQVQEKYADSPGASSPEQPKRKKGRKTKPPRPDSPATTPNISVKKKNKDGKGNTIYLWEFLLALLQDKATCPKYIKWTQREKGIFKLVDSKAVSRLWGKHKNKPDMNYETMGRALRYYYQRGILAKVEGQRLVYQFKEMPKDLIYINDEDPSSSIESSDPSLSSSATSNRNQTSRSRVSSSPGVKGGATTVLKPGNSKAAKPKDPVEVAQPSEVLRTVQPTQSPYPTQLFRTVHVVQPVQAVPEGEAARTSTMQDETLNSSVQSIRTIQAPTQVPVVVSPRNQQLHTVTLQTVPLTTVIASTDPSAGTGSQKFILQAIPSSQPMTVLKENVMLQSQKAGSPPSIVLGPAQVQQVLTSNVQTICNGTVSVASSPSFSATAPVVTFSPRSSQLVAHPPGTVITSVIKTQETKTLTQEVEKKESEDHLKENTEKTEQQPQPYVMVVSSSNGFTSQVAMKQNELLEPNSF
Summary of the method: as §1

[5] = biological target: T4, EHF (Homo sapiens, UniProt Q9NZC4 1-300)
T4 sequence: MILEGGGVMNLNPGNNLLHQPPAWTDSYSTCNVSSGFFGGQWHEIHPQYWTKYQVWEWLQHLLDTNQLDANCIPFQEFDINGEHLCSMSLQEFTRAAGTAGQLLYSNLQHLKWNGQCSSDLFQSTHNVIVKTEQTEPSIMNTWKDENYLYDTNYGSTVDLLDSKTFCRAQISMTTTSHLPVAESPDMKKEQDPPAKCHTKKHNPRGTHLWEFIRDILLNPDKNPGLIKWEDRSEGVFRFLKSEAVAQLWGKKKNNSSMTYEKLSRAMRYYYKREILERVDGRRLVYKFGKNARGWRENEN
Summary of the method: as §1

[6] = biological target: SPI1 (Homo sapiens, UniProt P17947 1-270)
Summary of the method: as §1

[7] = biological target: SPIB (Homo sapiens, UniProt Q01892 1-262)
Sequence of SPIB (Q01892 whole entry): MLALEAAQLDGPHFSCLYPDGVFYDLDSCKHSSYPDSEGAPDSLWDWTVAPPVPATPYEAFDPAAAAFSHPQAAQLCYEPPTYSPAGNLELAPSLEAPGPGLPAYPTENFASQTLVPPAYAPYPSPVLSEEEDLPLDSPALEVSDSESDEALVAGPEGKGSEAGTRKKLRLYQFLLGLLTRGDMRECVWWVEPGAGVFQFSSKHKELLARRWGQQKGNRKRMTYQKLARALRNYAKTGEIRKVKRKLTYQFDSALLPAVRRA
Summary of the method: as §1

[8] = biological target: T5, ELK3 (Homo sapiens, UniProt P41970 1-407)
T5 sequence: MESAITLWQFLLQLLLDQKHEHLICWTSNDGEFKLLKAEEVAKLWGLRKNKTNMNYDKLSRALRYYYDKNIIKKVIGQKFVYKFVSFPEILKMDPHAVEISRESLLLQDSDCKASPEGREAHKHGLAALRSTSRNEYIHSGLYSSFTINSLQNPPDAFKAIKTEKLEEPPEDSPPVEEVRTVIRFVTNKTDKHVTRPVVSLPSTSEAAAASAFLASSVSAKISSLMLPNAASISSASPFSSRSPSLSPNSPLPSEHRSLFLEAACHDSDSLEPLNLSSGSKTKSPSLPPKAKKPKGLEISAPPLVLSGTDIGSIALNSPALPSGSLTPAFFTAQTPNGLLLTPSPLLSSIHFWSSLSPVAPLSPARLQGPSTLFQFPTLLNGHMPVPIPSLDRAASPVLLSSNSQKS
Summary of the method: as §1

[9] = biological target: T6, ERG (Homo sapiens, UniProt P11308 1-479)
T6 sequence: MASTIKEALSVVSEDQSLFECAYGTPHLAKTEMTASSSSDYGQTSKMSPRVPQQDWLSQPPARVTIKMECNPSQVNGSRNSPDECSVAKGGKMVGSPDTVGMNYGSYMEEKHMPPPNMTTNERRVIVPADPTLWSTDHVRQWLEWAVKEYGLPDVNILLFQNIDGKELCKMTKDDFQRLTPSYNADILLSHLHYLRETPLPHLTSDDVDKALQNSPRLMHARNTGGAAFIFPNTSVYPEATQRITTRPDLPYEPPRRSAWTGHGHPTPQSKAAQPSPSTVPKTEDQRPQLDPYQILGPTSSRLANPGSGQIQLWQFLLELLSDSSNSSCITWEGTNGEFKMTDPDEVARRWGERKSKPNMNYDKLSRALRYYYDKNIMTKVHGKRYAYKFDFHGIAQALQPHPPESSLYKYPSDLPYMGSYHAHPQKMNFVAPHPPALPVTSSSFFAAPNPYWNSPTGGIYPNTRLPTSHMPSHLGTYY
Summary of the method: as §1

Row | Sequence | binding signal [1] | binding signal [2] | binding signal [3] | binding signal [4] | binding signal [5] | binding signal [6] | binding signal [7] | binding signal [8] | binding signal [9]
1 | CGAGTT | 1.16 fold enrichment (6-mer frequency, TF over GST control) | 1.1 fold enrichment (6-mer frequency, TF over GST control) | 1.02 fold enrichment (6-mer frequency, TF over GST control) | 1.16 fold enrichment (6-mer frequency, TF over GST control) | 1.04 fold enrichment (6-mer frequency, TF over GST control) | 1.09 fold enrichment (6-mer frequency, TF over GST control) | 1.07 fold enrichment (6-mer frequency, TF over GST control) | 1.14 fold enrichment (6-mer frequency, TF over GST control) | 
2 | CAAAGC | 1.08 fold enrichment (6-mer frequency, TF over GST control) | 1.02 fold enrichment (6-mer frequency, TF over GST control) | 1.16 fold enrichment (6-mer frequency, TF over GST control) | 1.17 fold enrichment (6-mer frequency, TF over GST control) |  | 1.03 fold enrichment (6-mer frequency, TF over GST control) | 1.04 fold enrichment (6-mer frequency, TF over GST control) | 1.1 fold enrichment (6-mer frequency, TF over GST control) | 1 fold enrichment (6-mer frequency, TF over GST control)
3 | ACACGA | 1.08 fold enrichment (6-mer frequency, TF over GST control) | 1.1 fold enrichment (6-mer frequency, TF over GST control) | 1.11 fold enrichment (6-mer frequency, TF over GST control) | 1.1 fold enrichment (6-mer frequency, TF over GST control) |  | 1.07 fold enrichment (6-mer frequency, TF over GST control) | 1.04 fold enrichment (6-mer frequency, TF over GST control) | 1.1 fold enrichment (6-mer frequency, TF over GST control) | 1.02 fold enrichment (6-mer frequency, TF over GST control)
4 | TAGCGG | 1.14 fold enrichment (6-mer frequency, TF over GST control) | 1.1 fold enrichment (6-mer frequency, TF over GST control) | 1.06 fold enrichment (6-mer frequency, TF over GST control) |  | 1.24 fold enrichment (6-mer frequency, TF over GST control) | 1.23 fold enrichment (6-mer frequency, TF over GST control) | 1.17 fold enrichment (6-mer frequency, TF over GST control) | 1.08 fold enrichment (6-mer frequency, TF over GST control) | 1.16 fold enrichment (6-mer frequency, TF over GST control)
5 | GCTGGC | 1.01 fold enrichment (6-mer frequency, TF over GST control) | 1.21 fold enrichment (6-mer frequency, TF over GST control) | 1.02 fold enrichment (6-mer frequency, TF over GST control) | 1.11 fold enrichment (6-mer frequency, TF over GST control) |  | 1 fold enrichment (6-mer frequency, TF over GST control) |  | 1.03 fold enrichment (6-mer frequency, TF over GST control) | 1.01 fold enrichment (6-mer frequency, TF over GST control)
6 | GGTTCA | 1.14 fold enrichment (6-mer frequency, TF over GST control) | 1.04 fold enrichment (6-mer frequency, TF over GST control) | 1.11 fold enrichment (6-mer frequency, TF over GST control) | 1.07 fold enrichment (6-mer frequency, TF over GST control) |  | 1.02 fold enrichment (6-mer frequency, TF over GST control) | 1.04 fold enrichment (6-mer frequency, TF over GST control) | 1.03 fold enrichment (6-mer frequency, TF over GST control) | 1.03 fold enrichment (6-mer frequency, TF over GST control)
7 | TGCCTA | 1.02 fold enrichment (6-mer frequency, TF over GST control) | 1.12 fold enrichment (6-mer frequency, TF over GST control) | 1.01 fold enrichment (6-mer frequency, TF over GST control) | 1.11 fold enrichment (6-mer frequency, TF over GST control) | 1.09 fold enrichment (6-mer frequency, TF over GST control) | 1.04 fold enrichment (6-mer frequency, TF over GST control) | 1.07 fold enrichment (6-mer frequency, TF over GST control) |  | 
8 | TGTTCG | 1.19 fold enrichment (6-mer frequency, TF over GST control) | 1.1 fold enrichment (6-mer frequency, TF over GST control) | 1.07 fold enrichment (6-mer frequency, TF over GST control) |  | 1.2 fold enrichment (6-mer frequency, TF over GST control) | 1.06 fold enrichment (6-mer frequency, TF over GST control) | 1.09 fold enrichment (6-mer frequency, TF over GST control) | 1.03 fold enrichment (6-mer frequency, TF over GST control) | 1.04 fold enrichment (6-mer frequency, TF over GST control)
9 | AAAAGT | 1.02 fold enrichment (6-mer frequency, TF over GST control) | 1.1 fold enrichment (6-mer frequency, TF over GST control) | 1.08 fold enrichment (6-mer frequency, TF over GST control) | 1.01 fold enrichment (6-mer frequency, TF over GST control) | 1.1 fold enrichment (6-mer frequency, TF over GST control) | 1.06 fold enrichment (6-mer frequency, TF over GST control) | 1.12 fold enrichment (6-mer frequency, TF over GST control) | 1.06 fold enrichment (6-mer frequency, TF over GST control) | 
10 | GCAATA | 1.02 fold enrichment (6-mer frequency, TF over GST control) | 1.1 fold enrichment (6-mer frequency, TF over GST control) | 1.02 fold enrichment (6-mer frequency, TF over GST control) | 1.05 fold enrichment (6-mer frequency, TF over GST control) | 1.07 fold enrichment (6-mer frequency, TF over GST control) |  |  |  | 
11 | AAGACT | 1.09 fold enrichment (6-mer frequency, TF over GST control) | 1.12 fold enrichment (6-mer frequency, TF over GST control) | 1.06 fold enrichment (6-mer frequency, TF over GST control) | 1.08 fold enrichment (6-mer frequency, TF over GST control) |  | 1.12 fold enrichment (6-mer frequency, TF over GST control) | 1.08 fold enrichment (6-mer frequency, TF over GST control) | 1.14 fold enrichment (6-mer frequency, TF over GST control) | 1.1 fold enrichment (6-mer frequency, TF over GST control)
